From PubChem BioAssay AID485317 (Broad Institute, 2010) come the findings set out here.

Screen size: about 290,000 compounds; about 11,000 (3.8%) were called active.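 Rule for the calls: active = mean replicate inhibition above about 79%, with every replicate also reaching it (limit read from the data); inconclusive = only one of the two criteria met; inactive = mean below limit and not every replicate reaching it.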 Shown is part of a subset that was picked to be rich in actives.

For orientation: inhibition means the drop in the measured response relative to a control, in per cent.

The target in this assay is FAD-linked sulfhydryl oxidase ALR (Homo sapiens) (UniProt P55789). As to the kind of experiment: inhibitors of human ALR sulfhydryl oxidase, primary screen, biochemical, H2O2 detection, HRP-luminol luminescence, single point (AID 485317). The following applies: purified ALR, DTT oxidation, stronger effect = higher value, concentration not given here.
FAD-linked sulfhydryl oxidase ALR (Homo sapiens), sequence (P55789 whole entry, looked up): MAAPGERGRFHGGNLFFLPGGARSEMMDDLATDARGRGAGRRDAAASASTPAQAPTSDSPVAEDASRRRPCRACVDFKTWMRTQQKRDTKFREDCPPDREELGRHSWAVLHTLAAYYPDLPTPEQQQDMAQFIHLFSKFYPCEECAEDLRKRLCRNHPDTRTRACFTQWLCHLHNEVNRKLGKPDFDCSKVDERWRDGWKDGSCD
Turning to `COc1cccc(N(CC(=O)N2CCc3ccccc3C2)S(C)(=O)=O)c1`, the inhibition was -14.9% (inactive).
Under `COc1ccc(Nc2ccc([N+](=O)[O-])cn2)cn1` stands -22.9% (inactive); under `O=C(Nc1nnc(-c2ccccc2)o1)c1cccc(S(=O)(=O)N2CCOCC2)c1`, 9.18% (inactive).
Regarding `COc1ccccc1C(CNC(=O)c1cccc(S(=O)(=O)Nc2ccc(F)cc2)c1)N(C)C` (stereo not drawn), the inhibition was -11.3% (inactive).
Turning to `O=Cc1cn(Cc2ccccc2)nc1-c1cccnc1`, the inhibition is -2.35% (inactive).
Under `CCOc1ccc(CCNC(=O)C2=C(C)C(=O)OC23CCC(C)CC3)cc1OCC` (stereo not drawn) stands -1.93% (inactive).
Under `Cc1cc(C)cc(OCc2nnc(SCC(=O)Nc3ccccc3)o2)c1` stands 5.24% (inactive).
As for `CCN(c1ccccc1)S(=O)(=O)c1cccc(C(=O)NCc2ccccc2CN2CCOCC2)c1`, the inhibition is -5.99% (inactive).
Next, `CCCn1c(C)cc(-c2csc(NC(=O)CCc3nc4ccccc4c(=O)[nH]3)n2)c1C`: -8.89% (inactive); `COc1cc(C(=O)NCc2nnc(SCC(=O)Nc3nc4ccc(C)cc4s3)o2)cc(OC)c1OC`: 96.6% (active).
Next, `COc1cc(C(C)=O)ccc1OC(C)C(=O)Nc1ccc(S(=O)(=O)N2CCCC2)cc1` (stereo not drawn): -9.52% (inactive).
Under `O=C1N=C(N2CCCC2)S/C1=C\c1cccc(Br)c1` stands 8.82% (inactive).
Consider `CCOc1cc(C(=O)Nc2ccc(S(=O)(=O)Nc3cnc4ccccc4n3)cc2)cc(OCC)c1OCC`, for which the inhibition is 27.5% (inactive).
Under `CC(C)n1c(NCc2c[nH]c3ccccc23)nc2ccccc21` stands 97.9% (active); under `N/C(Cc1ccc([N+](=O)[O-])cc1)=N\OC(=O)COc1ccc2ccccc2c1`, -17.6% (inactive).
Next, `CCN(c1ccccc1)S(=O)(=O)c1ccc(C(=O)Nc2ccccc2OC)cc1`: 2.02% (inactive); `COC(=O)C1=C(C)NC(=O)CC1c1ccccc1OC` (stereo not drawn): -0.32% (inactive); `Cc1cc(=O)oc2cc(OCC3CC(c4ccccc4Cl)=NO3)ccc12` (stereo not drawn): 97.9% (active).
Turning to `COc1cc(OC)cc(-c2c(C#Cc3ccsc3)c3cc(-c4ccc(OC)cc4F)ccc3n2C)c1`, the inhibition is -17.2% (inactive).
Under `CC(=O)c1ccc2c(c1)c1ccccc1n2CC(C)C` stands -8.57% (inactive); under `Cc1cc(C)cc(NC(=O)C2CCCN2S(=O)(=O)c2cccc3cccnc23)c1` (stereo not drawn), -0.666% (inactive); under `O=C(CCCCO)c1ccc(O)c(Cl)c1`, 7.83% (inactive).
Next, `COc1ccc(NC(=O)CSc2nc(NS(=O)(=O)c3ccc(C)cc3)cc(=O)[nH]2)cc1`: 98.9% (active); `COc1ccccc1C(=O)OCC(=O)Nc1cccc(S(=O)(=O)NC2=NCCCCC2)c1`: 14.6% (inactive).
Next, `COc1ccc(Cc2nnc(SCC(=O)Nc3ccc(C)c(Cl)c3)[nH]c2=O)cc1`: -4.08% (inactive); `Cc1ccc2nc(/C(C#N)=C\c3ccc(OC(=O)c4cccs4)cc3)[nH]c2c1`: -13.7% (inactive).
Turning to `COc1ccc(/C=C2\SC(=O)N(CCC(=O)NCCCn3ccnc3)C2=O)cc1`, the inhibition is -4.29% (inactive).
Under `CC(Sc1ncnc2c1cnn2-c1ccccc1)C(=O)Nc1ccc(N2CCOCC2)cc1` (stereo not drawn) stands -5.27% (inactive); under `O=C(NCC1CC1)c1onc(CSc2ccccc2)c1C(=O)NCC1CC1`, -11.1% (inactive); under `COc1cc2c(-c3ccc4c(c3)OCO4)c(-c3ccsc3)oc(=O)c2cc1OC`, 0.568% (inactive).
Next, `Cc1ccccc1-c1cc(C(=O)NCc2cccs2)n(CC2CC(c3cccnc3)=NO2)n1` (stereo not drawn): 8.05% (inactive); `COc1ccc2c(c1)C(=O)Nc1cc(Cl)ccc1N2`: 87.7% (active); `O=C(NCc1ccc2c(c1)OCO2)c1cc([N+](=O)[O-])ccc1N1CCOCC1`: -3.3% (inactive).
Next, `C[C@H](NC(=O)c1ccccc1Cl)C(=O)OCC(=O)N1CCN(c2ccccc2)CC1`: 50.7% (inactive).
`COc1ccccc1CSc1ncc(-c2ccc([N+](=O)[O-])cc2)[nH]1`: the inhibition was -12.3% (inactive).
Under `Cc1csc(NC(=O)c2ccc(C)s2)n1` stands 27.4% (inactive); under `O=c1cc(CO)oc(C(Nc2cccc([N+](=O)[O-])c2)c2ccccn2)c1O` (stereo not drawn), 94.5% (active).
Next, `COc1ccc(S(=O)(=O)N2CCCCCC2)cc1C(=O)N(C)Cc1cccc(OC)c1OC`: -1.21% (inactive); `Cc1nc2nc(SCC(=O)Nc3cccc(F)c3)[nH]c2cc1Br`: -13.2% (inactive).
Under `CCCCCCNC(=O)CSc1nccn1Cc1ccccc1` stands -0.072% (inactive); under `CC(C)Cn1c(SCC(=O)Nc2ccc(Cl)cc2F)nc(O)cc1=O`, 98.5% (active).
For the compound `Cc1ccc(N=Nc2c(C)[nH]n(-c3ccccc3)c2=O)cc1`, the inhibition is -12.7% (inactive).
On to `Cc1ccc2nc(-c3cccc(Br)c3)cc(C(=O)Nn3cnnc3)c2c1`, for which the inhibition is 1.88% (inactive).
Under `O=C(CCc1ccccc1F)N1CCN(c2ccccc2)CC1` stands 88% (active); under `O=C(CN1CCOCC1)Nc1cc(Cl)ccc1Cl`, -11.6% (inactive); under `CC(C)(C)OC(=O)C[C@@H]1C/C=C\C[C@@H](CC(=O)NCCO)C(=O)N[C@H](Cc2c[nH]c3ccccc23)COC1=O`, -9.99% (inactive).
Turning to `CC(=O)c1sc(NC(=O)CCN2C(=O)C3CC=CCC3C2=O)nc1-c1ccccc1` (stereo not drawn), the inhibition is 1.73% (inactive).
Under `Cc1ccc(S(=O)(=O)NC[C@H]2O[C@@H](n3cnc4c(N)ncnc43)[C@H](O)[C@@H]2O)s1` stands 1.77% (inactive); under `O=C(/C=C/c1ccccc1)Oc1coc(CSc2ncccn2)cc1=O`, 97.4% (active); under `CCC1(c2ccccc2)NC(=O)N(CC(=O)c2ccc3c(c2)OCO3)C1=O` (stereo not drawn), 0.023% (inactive).
Next, `N#Cc1ccc(C2=CC(=O)C[C@H](c3ccc(Cl)cc3)C2)cc1`: -5.77% (inactive); `CCCc1cc(-c2n[nH]c(=S)n2CC)c2ccccc2n1`: -9.51% (inactive); `O=C(NCCCN1CCCC1=O)c1cccc(S(=O)(=O)NCc2ccccc2)c1`: 0.0635% (inactive).
Next, `O=C(COC(=O)c1cccc(Cl)c1)NC1CCCCCCC1`: -2.57% (inactive).
Regarding `Cc1c(C)c(C)c(S(=O)(=O)NCCc2ccccn2)c(C)c1C`, the inhibition was 3.53% (inactive).
Next, `CCOC(=O)[C@H]1[C@H]2COc3ccc(C)cc3[C@@H]2N2C(=O)CN(Cc3ccc(F)cc3)C(=O)[C@@]12C`: -13.6% (inactive).
Under `COC(=O)[C@]1(CC(C)C)N[C@H](c2ccc(SC3CCCCC3)cc2)[C@@H]2C(=O)N(C)C(=O)[C@@H]21` stands -4.22% (inactive); under `O=C(COC(=O)c1ccc(F)c(S(=O)(=O)N2CCOCC2)c1)NCc1ccc2c(c1)OCO2`, -8.6% (inactive).
Under `CCn1c(CN2C(=O)CSc3ccccc32)n[nH]c1=S` stands 91.7% (active); under `COc1cc(OC)cc(C(=O)NCC(=O)N2CCCCCCC2)c1`, -4.06% (inactive); under `OCC[C@H]1C[C@@H](O)[C@H](O)[C@@]2(OCCc3ccccc32)O1`, -5.81% (inactive).
As for `COc1ccc(C(=O)N2CCC(C(=O)Nc3ccc(C)cc3)CC2)cc1`, the inhibition was -30.7% (inactive).
Next, `CCCCC(CC)CNC(=O)CCCCn1c(=O)[nH]c2ccsc2c1=O` (stereo not drawn): -6.66% (inactive).
Next, `Cc1cc(C)cc(OCC(=O)O/N=C(\N)Cc2ccc([N+](=O)[O-])cc2)c1`: 98.4% (active); `CS(=O)(=O)N(CC(=O)N1CCc2ccccc2C1)c1ccc(Br)cc1`: -3.9% (inactive).
Take `S=c1[nH]nc(NCCc2ccccc2)s1`: the inhibition was 95.1% (active).
Next, `CN(Cc1ccccc1)C(=O)CCc1ccccc1`: 26.4% (inactive); `O=C(COC(=O)c1c2c(nc3ccccc13)/C(=C\c1cccs1)CCC2)Nc1ccccc1Cl`: -2.03% (inactive).
Turning to `COc1ccccc1NS(=O)(=O)c1ccc(C)c(C(=O)NNC(=O)c2csc(N3CCOCC3)n2)c1`, the inhibition was -6.78% (inactive).
Under `CN(C(=O)COC(=O)Cc1ccccc1[N+](=O)[O-])C1CCS(=O)(=O)C1` (stereo not drawn) stands -19.5% (inactive); under `O=C(N=C1SC2CS(=O)(=O)CC2N1c1ccccc1)c1ccccc1` (stereo not drawn), -1.67% (inactive).
Under `CC(=N\NC(=O)c1cc(Br)ccc1O)/C(=N/O)C(=O)Nc1ccccc1` stands 85.8% (active).
Under `COc1ccc(C(=O)NNC(=S)NC(=O)c2ccccc2)cc1` stands 34.7% (inactive); under `Cc1csc(=O)n1CC(=O)Nc1ccc(S(C)(=O)=O)cc1`, 2.59% (inactive).
In the case of `CCOc1ccccc1Oc1cn[nH]c1-c1ccc(OC)cc1O`, the inhibition is 59.2% (inactive).
Under `O=c1nc(N/N=C/c2ccco2)cn[nH]1` stands -0.901% (inactive); under `Cc1cccc(N2CCN(c3ccc(NC(=O)/C=C\C(=O)O)cc3)CC2)c1`, 99% (active); under `O=C(Nc1ccccc1N1CCCCC1)c1ccc2nccnc2c1`, -6.64% (inactive).
Under `COc1cccc(OCCOc2cccc(/C=N/n3cnnc3)c2)c1` stands -9.36% (inactive).
Next, `CCOC(=O)COc1ccc([N+](=O)[O-])cc1`: 3.19% (inactive); `COc1ccccc1CNS(=O)(=O)c1cc2c3c(c1)CCC(=O)N3CCC2`: -0.847% (inactive); `Cn1c(=O)n(Cc2ccco2)c(=N)c2c3c(sc21)CCCC3`: 3.35% (inactive).
`O=C(CN1C(=O)CSC1=O)N1CCCC(Nc2ccc(F)cc2)C1` (stereo not drawn): the inhibition is 99.1% (active).
Under `Cc1c(C(=O)OCC(=O)N2CCCC2=O)oc2ccccc12` stands -37.2% (inactive); under `CC(C)COc1ccc(C(=O)NNC(=O)CCC(=O)c2cccs2)cc1`, -17.3% (inactive); under `CCCS(=O)(=O)Nc1ccc(-c2cn3c(n2)SCC3)cc1`, 4.68% (inactive).
Under `COc1ccc(/C=C/C(=O)c2ccc(NS(=O)(=O)c3ccc(C)cc3)cc2)cc1O` stands 82.9% (active).
Under `CCN(C[C@H]1N[C@@](CC)(C(=O)OC)[C@H]2C(=O)N(Cc3ccccc3)C(=O)[C@@H]12)S(=O)(=O)c1ccc(C(F)(F)F)cc1` stands 17.3% (inactive).
